This is an account of results in PubChem BioAssay AID485358 (National Center for Advancing Translational Sciences (NCATS), 2010).

The whole screen tested about 340,000 compounds, of which about 1,800 (0.53%) were called active. The sample holds actives, similar compounds and a random draw of the others, so the mix is not that of the screen. Values without a mark were called inactive.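 How the source made its calls: active means activation over 3 SD above normal in the single-dose calcium agonist read (cut at about 30% in these data); inactive means the rest.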

Chain of D(2) dopamine receptor (Homo sapiens) (P14416 whole entry, looked up): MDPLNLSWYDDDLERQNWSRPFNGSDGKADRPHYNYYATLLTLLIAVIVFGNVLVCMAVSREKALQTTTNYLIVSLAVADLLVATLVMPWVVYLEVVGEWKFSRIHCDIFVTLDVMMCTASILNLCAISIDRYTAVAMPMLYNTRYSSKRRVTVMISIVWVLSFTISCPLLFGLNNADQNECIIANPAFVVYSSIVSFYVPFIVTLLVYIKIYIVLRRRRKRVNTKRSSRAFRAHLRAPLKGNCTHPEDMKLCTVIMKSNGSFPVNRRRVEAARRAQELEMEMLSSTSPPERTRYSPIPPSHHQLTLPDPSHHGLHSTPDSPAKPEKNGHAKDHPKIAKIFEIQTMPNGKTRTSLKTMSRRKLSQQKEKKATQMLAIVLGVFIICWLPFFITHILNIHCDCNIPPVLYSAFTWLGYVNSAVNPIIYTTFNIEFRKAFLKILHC

This test deals with D(2) dopamine receptor (Homo sapiens) (UniProt P14416). Briefly: HTS Assay for Allosteric Agonists of the Human D2 Dopamine Receptor: Primary Screen for Agonists. Further: 0% is about no effect. The conditions noted are these: HEK293 T-REx D2 cells, calcium flux agonist mode; at 2 µM; stronger effect = higher value. A digest of the protocol:
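Tetracycline-induced HEK293 Trex cells with D2 receptor force-coupled to calcium signaling, plated overnight at 30 C and loaded with no-wash calcium dye. Calcium flux read kinetically for 180 s after compound addition; responses flag agonists.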
(In general: A change in cytosolic calcium serves as a functional read-out for many receptors and channels.)
For the molecule `CCOC(=O)C(Cc1ccccc1)NC(=O)CCc1c(C)nc2c(c(C)nn2-c2ccc(C)c(C)c2)c1C` (stereo not drawn), the activation is 3.29%.

Take `CCc1ccc(CN(Cc2ccco2)C(=O)COc2ccc(Cl)c(C)c2)cc1`: the activation was 3.85%. With `O=C(c1cccs1)N1CCN(Cc2ccc3c(c2)OCO3)CC1`, the activation was 84.2% (active).

Turning to `O=C(COC(=O)CCc1ccc(S(=O)(=O)N2CCOCC2)cc1)Nc1cccc(Cl)c1`, the activation was 1.09%. Consider `CC(C(=O)O)N1C(=O)c2cccc3cccc1c23` (stereo not drawn), for which the activation was 0.197%.

Turning to `Cc1cc2nc3c(=O)n(Cc4ccccc4)c(=O)[nH]c3nc2cc1N`, the activation is 64.2% (active). The result for `COc1cccc(CNC(=O)C2CCCN(c3ncnc4c3nc3n4CCCCC3)C2)c1` (stereo not drawn) reads -0.0991%.

Consider `Cc1cccn2c(=O)c(/C=C(\C#N)C(N)=O)c(N3CCCCCC3)nc12`, for which the activation was -0.181%. With `O=C(CC1C(=O)NCCN1C(=O)c1ccc([N+](=O)[O-])cc1)Nc1cccc(Cl)c1` (stereo not drawn) the figure was -0.121%. With `Oc1c(C(c2ccc(F)cc2)N2CCN(Cc3ccccc3)CC2)sc2nc(-c3ccco3)nn12` (stereo not drawn) the figure was 0.375%. With `COC(=O)CN1C(=S)N(c2ccccc2)C(=O)C1CC(=O)Nc1ccc(Cl)cc1` (stereo not drawn) the figure was -0.464%; with `O=C(NCCc1ccc(Cl)cc1)c1ccc2c(c1)N(Cc1ccc(F)cc1)C(=O)CS2`, -0.585%; with `CC(C)c1ccc(OCC(O)Cn2cnc3ccccc32)cc1` (stereo not drawn), 1.03%. Take `COc1ccc(CCC(=O)NCc2ccc3c(c2)CCN3C(=O)c2ccc(F)cc2)cc1`: the activation was 1.61%. In the case of `O=C(C(c1ccccc1)c1ccccc1)N1CCN(CC(O)COc2ccccc2)CC1` (stereo not drawn), the activation was -0.117%.

For the molecule `O=C(c1ccco1)N1CCN(C(=O)c2ccc(COc3ccc(F)cc3)o2)CC1`, the activation was -1.15%. As for `CCCc1nc2c(c(=O)c3ccccc3n2C)c(=O)n1C1CCCCCC1`, the activation was 38.8% (active).

With `Cc1ccc(Nc2ccc3cc(S(=O)(=O)N4CCCCC4)ccc3n2)cc1F`, the activation is 0.936%. The result for `COc1ccc(CNC(=O)CS(=O)Cc2nc(-c3cccc(C)c3)oc2C)cc1` (stereo not drawn) reads -0.737%. On to `Cc1cc(C)c(/C=C2\C(=O)Nc3ccccc32)[nH]1`, for which the activation is 39.4% (active).

Turning to `CC(=O)N1CCCc2cc(S(=O)(=O)Nc3ccc(Cl)cc3F)ccc21`, the activation was 0.983%. Take `Cc1ccc(CN2CCN(/N=C/c3ccco3)CC2)c(C)c1`: the activation is 0.881%. The result for `COc1cccc(CNC(=O)c2cc(=O)[nH]c3ccc(S(=O)(=O)N4CCCCC4)cc23)c1` reads 0.436%; that for `CCc1ccc2oc(-c3ccc(C)c(NC(=O)/C=C/c4ccco4)c3)nc2c1`, 0.62%. The result for `Cc1c(Cl)cccc1-c1ccc(CNCCCSc2nnnn2C)o1` reads 0.946%; that for `CCCN(CCC)C(=O)C1CCCN(c2ncnc3c2nc2n3CCCCC2)C1` (stereo not drawn), 0.0903%. In the case of `O=C(c1c(F)cccc1Cl)N1CCN(c2ccccn2)CC1`, the activation was -0.0487%. The result for `CCc1ccc(CN(Cc2ccco2)C(=O)c2ccccc2Cl)cc1` reads 0.564%; that for `O=C(CC(c1ccccc1)c1ccccc1)NCC(O)c1ccc([N+](=O)[O-])cc1` (stereo not drawn), -0.594%. With `CCOC(=O)c1cccc(NC(=O)C2CCN(c3ncnc4c3nc3n4CCCCC3)CC2)c1` the figure was -0.296%.

In the case of `COc1cc(C(CC(=O)NCCC(C)C)N2Cc3ccccc3C2=O)cc(OC)c1OC` (stereo not drawn), the activation was 2.01%. The result for `Cc1nc(CN2CCN(C(=O)CCc3nnc(Cc4c[nH]c5ccccc45)o3)CC2)cs1` reads 0.942%. With `COc1ccc(CN2CC(C(=O)NCCN3CCN(c4ccccc4F)CC3)CC2=O)cc1` (stereo not drawn) the figure was 0.792%; with `Cc1ccc(O)c(-c2cc(C(=O)Nc3c(C)n(C)n(-c4ccccc4)c3=O)[nH]n2)c1`, 34.8% (active). The result for `CCOc1ccc(NC(=O)Cn2cc(C(=O)c3ccc(C)cc3)c(=O)c3cc4c(cc32)OCCO4)cc1` reads -0.524%; that for `Cc1nc2c(c(=O)n1Cc1ccco1)c1nc3ccccc3nc1n2Cc1ccccc1`, -0.619%; that for `O=C(CN1CCN(c2ccccn2)CC1)NCc1cccs1`, 18.2%.

For the molecule `COc1ccc(CNC(=O)C(C)NCc2ccccc2Cl)cc1` (stereo not drawn), the activation is -0.182%. As to `COc1ccccc1NC(=O)CSc1oc(-c2ccco2)nc1S(=O)(=O)c1ccc(Br)cc1`, the activation is -0.604%. With `COc1ccc(CCNC(=O)C(=O)NCC(c2ccco2)S(=O)(=O)c2cccs2)cc1OC` (stereo not drawn) the figure was 0.136%; with `CCOc1ccccc1N(CC)C(=O)c1cc2ccc3cccnc3c2[nH]1`, 0.0244%. On to `CC(C)c1csc(CN2CCC(CO)(Cc3ccccc3)CC2)n1`, for which the activation was 0.222%. The result for `Cc1ccccc1OCC(O)CN1CCN(c2ccccn2)CC1` (stereo not drawn) reads 64.7% (active); that for `O=C(NCCCN1CCN(c2ccccc2F)CC1)C1CCC(=O)N1C1CCCCC1` (stereo not drawn), 68.8% (active); that for `O=C(CNCc1cccs1)Nc1cc(S(=O)(=O)N2CCCC2)ccc1Cl`, 57.6% (active).

As to `CCOC(=O)c1nnn2c3ccccc3c(=O)n(C)c12`, the activation is 0.451%.

With `Cc1ccc(O)c(-c2cc(C(=O)NCc3ccccc3)[nH]n2)c1`, the activation is 0.766%. With `COc1ccccc1NC(=O)C(=O)c1cc(C)n(-c2ccccc2F)c1C` the figure was -1.58%; with `Cc1ccccc1-n1c(C)cc(/C=C2\NC(=O)NC2=O)c1C`, -0.336%; with `CN(C)c1ccc(/C=C2\NC(=S)N(Cc3ccccc3)C2=O)cc1`, 45.9% (active). With `COc1ccccc1Cc1nc2ccccc2nc1SCC(=O)N1CCCc2ccccc21` the figure was 1.06%; with `Cc1ccccc1N1CCN(CCCOc2ccc3c(C)cc(=O)oc3c2)CC1`, 80.1% (active); with `COc1cc(OC)c(N(C)C(=O)c2cc3c(=O)oc4ccccc4c3s2)cc1Cl`, 0.129%. The result for `O=[N+]([O-])c1ccc(N2CCN(CC(O)COc3ccccc3)CC2)cc1` (stereo not drawn) reads -0.607%; that for `Cc1cccc(S(=O)(=O)c2cn(Cc3ccccc3)c3cc(N4CCOCC4)c(F)cc3c2=O)c1`, -0.108%.

On to `COc1ccc(-c2nc3nc(C)cc(C)n3c2Nc2c(C)cccc2C)cc1`, for which the activation is 2.98%. With `CN1C(=O)c2cccc3c(N)ccc(c23)C1=O`, the activation is 109% (active). For the molecule `CCCCC(=O)NNC(=S)NC(=O)C(c1ccccc1)c1ccccc1`, the activation is 52.5% (active).

Take `Cc1ccc(Cl)cc1NC(=O)/C(C#N)=C\c1cn(Cc2ccc(F)cc2)c2ccccc12`: the activation is 0.348%.

Consider `CS/C(=C\C(=O)c1ccco1)Nc1ccccc1Cl`, for which the activation was 34.5% (active). As for `Cc1ccc2ncc(C(=O)Nc3ccc(OC(F)(F)F)cc3)c(=O)n2c1`, the activation was -0.574%. In the case of `CC(Sc1oc(-c2ccco2)nc1S(=O)(=O)c1ccc(Br)cc1)c1ccccc1` (stereo not drawn), the activation is 0.011%. The result for `CCOCCCn1c(SCC(=O)Nc2ccc(CC)cc2)nc2ccccc2c1=O` reads 0.545%; that for `O=C(c1c(Cl)cccc1Cl)N1CCN(c2cccc3[nH]ccc23)CC1`, 41.5% (active); that for `CCOC(=O)C1CCCN(C(=O)c2ccc3c(c2)sc2nc(-c4ccc(CC)cc4)cn23)C1` (stereo not drawn), 4.91%. For the molecule `CC(CCc1ccc(O)cc1)NCc1ccc(Cl)cc1Cl` (stereo not drawn), the activation was 32.8% (active).

On to `CCN1CCN(CCCNC(=O)c2ccc3c(c2)sc2nc(-c4ccc(OC)cc4)cn23)CC1`, for which the activation is 1.86%.

In the case of `Cc1ccc(NC(=O)C2CCCN(S(=O)(=O)c3c(C)noc3C)C2)c(C)c1` (stereo not drawn), the activation was -0.264%.

With `O=C(Cn1cc(SCc2ccccc2)c2ccccc21)N1CCCCC1`, the activation was 0.397%. With `COc1cc(NS(=O)(=O)c2ccc3c(c2)OCC(C(=O)N2CCCC2)O3)cc(OC)c1` (stereo not drawn) the figure was 0.531%; with `O=C(CCN1CCN(C/C=C/c2ccccc2)CC1)Nc1cccc(F)c1`, 1.58%. With `COc1ccc(CCNC(=O)c2cc(=O)c3c(C)cc(C)cc3o2)cc1OC`, the activation is -0.676%. Turning to `COc1cc(OC)c(NC(=O)c2cc(S(=O)(=O)N3CCCC3)cn2C)cc1Cl`, the activation was 2.37%. With `Cc1cccc(NC(=O)CN(c2ccc(C(C)C)cc2)S(=O)(=O)c2c(C)nn(C)c2C)c1C` the figure was 0.387%. The result for `Cn1c(=O)c(=O)n(C)c2cc(S(=O)(=O)NCCN3CCN(c4ccccc4F)CC3)ccc21` reads 67.4% (active); that for `COc1ccccc1-c1ccnc2[nH]n(-c3ccccc3)c(=O)c12`, -0.0633%; that for `COC(=O)c1ccc(-c2nc3cc(NC(C)=O)ccc3o2)cc1`, -2.97%.

Turning to `COc1ccc2oc(=O)cc(CN3CCOCC3)c2c1`, the activation was 0.172%. With `O=C(CCC1CCCN(C(=O)Cc2ccc(F)cc2)C1)N1CCN(c2ccccn2)CC1` (stereo not drawn) the figure was 0.424%.

As to `COc1ccc(C2=NC(c3ccncc3)=Nc3ccc(Br)cc3N2)cc1`, the activation was 2.06%.

Regarding `COc1cc(OC)cc(C(=O)N[C@H](C(=O)Nc2nc3ccccc3[nH]2)C(C)C)c1`, the activation is 0.237%.

Turning to `O=C(CCCNS(=O)(=O)c1cccc2nsnc12)NCCN1CCN(c2ccccc2F)CC1`, the activation was 24.7%. The result for `CCOc1cccc(CC(=O)N2CCc3c([nH]c4ccccc34)C2c2ccc(F)cc2)c1OCC` (stereo not drawn) reads -0.484%.
